Results published in PubChem BioAssay (NCI).
The panel holds about 79,000 compounds, 15% with a hit somewhere; the sample as a whole holds those more often. A number with no mark means an inactive call. Active and inactive are the calls of the source. Cut-off read from the data, not from the text of the source: active = growth inhibition above about 70%; inactive = the rest.

How the values were obtained:
[1] = NCI Yeast Anticancer Drug Screen. Data for the rad50 strain (AID 155);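 note: 0% = growth of vehicle-only cultures of the same strain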; conditions: S. cerevisiae rad50 strain growth inhibition; at 50.0 µM; stronger effect = higher value
In short: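 Compounds were tested on a yeast strain with an engineered DNA damage repair alteration; the reported value is growth inhibition normalised to vehicle treatment.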

[2] = NCI Yeast Anticancer Drug Screen. Data for the mec2-1 strain (AID 157); conditions: S. cerevisiae mec2-1 strain, at 50.0 µM, stronger effect = higher value
In short: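 Each compound was tested on mec2-1 yeast, a strain altered in DNA damage repair or cell cycle control. Growth inhibition is reported relative to vehicle.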

[3] = NCI Yeast Anticancer Drug Screen. Data for the sgs1 mgt1 strain (AID 161);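 note: 0% = growth of cultures given vehicle only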; conditions: S. cerevisiae sgs1 mgt1 strain, at 50.0 µM, stronger effect = higher value
In short: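 Read-out: growth inhibition vs vehicle controls. Cells: mutant yeast strain deficient in DNA damage repair.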

[4] = NCI Yeast Anticancer Drug Screen. Data for the cln2 rad14 strain (AID 165);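 note: 0% = growth equal to vehicle treated cultures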; conditions: S. cerevisiae cln2 rad14 strain, at 50.0 µM, stronger effect = higher value
In short: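 Test compounds were added to cln2 rad14 yeast cultures; inhibition of growth was then determined by comparison with vehicle treatment.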

[5] = NCI Yeast Anticancer Drug Screen. Data for the bub3 strain (AID 167); conditions: S. cerevisiae bub3 mutant strain, at 50.0 µM, stronger effect = higher value
In short: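 Growth of a checkpoint-deficient yeast mutant is measured after compound exposure. Values represent inhibition relative to vehicle.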

[6] = NCI Yeast Anticancer Drug Screen. Data for the mlh1 rad18 strain (AID 175); conditions: S. cerevisiae mlh1 rad18 strain growth inhibition; at 50.0 µM; stronger effect = higher value
In short: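 Inhibition values reflect reduced growth of mutant yeast versus vehicle-treated controls following compound exposure; the mutations affect DNA damage repair.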

Structure (SMILES)	growth inhibition [1]	growth inhibition [2]	growth inhibition [3]	growth inhibition [4] [%]	growth inhibition [5] [%]	growth inhibition [6]
CC(=O)OC1CCC2(C)C(CCC3C2CCC2(C)C(C(C)C(=O)O)CCC32)C1 (stereo unspecified)	-10.7%	1.85%	1.45%	10.8	-3.6	3.9%
O=C(O)CCC(=O)Oc1ccc(O)c2c1CCCC2=O	-6.95%	1.65%	-0.95%	-17.8	-1.3	-9.15%
O=C(Nc1ccccc1)OCC(CN1CCCCC1)OC(=O)Nc1ccccc1 (stereo unspecified)	-35.7%	-38%	-13.8%	5.55	-23.8	-37.1%
CCOC(=O)C(CCCN=C(N)NC(=O)OCc1ccccc1)NC(=O)C(C(C)C)N1C(=O)c2ccccc2C1=O (stereo unspecified)	93% (active)	78.5% (active)	96.2% (active)	52	48.9	96% (active)
COC(=O)c1nc(N)nc(C(=O)OC)c1C(=O)c1ccc(F)cc1	8.55%	-1%	-12.3%	5.35	9.4	20.6%
Cc1cc(OC(=O)Nc2cccc(Cl)c2C)ccc1[N+](=O)[O-]	1.35%	53.4%	25.6%	3.95	48.9	1.7%
CCOC(=O)c1csc(N)n1	-24.5%	7.35%	-15.1%	-39.6	-9.7	-18.3%
CC(=O)NC1CCCCC1C1CCC([N+](=O)[O-])CC1 (stereo unspecified)	12.6%	-1.75%	-12.5%	12.7	6.9	6.05%
CCc1ccccc1-n1[nH]c(C)c(C=N)c1=O	-8.2%	-18.1%	-18.2%	-14.1	-16.7	-8.15%
COc1cc(C2c3cc4c(cc3C(OC(=O)C[n+]3ccccc3)C3COC(=O)C23)OCO4)cc(OC)c1OC (stereo unspecified)	28.7%	-9.15%	1.7%	-4.75	18.8	16.5%
Cc1ncc([N+](=O)[O-])n1CCNC(=O)CCCCCn1ccnc1[N+](=O)[O-]	3.1%	-4.05%	-9.45%	19.7	-6.15	-35.2%
COc1ccc(C(CC(=O)c2ccccc2)C(=O)c2ccc3c(c2)OCO3)cc1 (stereo unspecified)	-40%	-50.5%	-38.8%	-12.7	-0.3	-31.6%
O=C(NC(=O)c1ccc(F)c(Cl)c1)NC1CC1	6.3%	-1.15%	12%	14.2	9.25	5.3%
Nc1nnc(CCC(=O)Nc2cccc(C(F)(F)F)c2)n1N	4.85%	5.6%	7.3%	-27.9	9.65	1.55%
Cc1ccc(S(=O)(=O)C(c2ccccc2)C(Br)C(=O)c2ccccc2)cc1 (stereo unspecified)	-0.25%	0.35%	18.2%	7.3	1.55	-8.4%
O=C(O)C1CCCCN1/N=C/c1cccc([N+](=O)[O-])c1 (stereo unspecified)	36%	11.9%	22%	1.3	26.9	11.9%
C[C@]12CC[C@@H]3c4ccc(OP(=O)(O)O)cc4CC[C@H]3[C@@H]1CCC2=O	-7%	4.9%	-22.7%	-23.9	-24.6	-14.1%
O=C1CCc2c(Cl)sc(Cl)c21	20.1%	5.5%	13.8%	-32.2	4.1	9.95%
O=C(NN1C(=O)CS(=O)(=O)C1c1ccccc1F)c1ccncc1 (stereo unspecified)	-8%	-4.4%	8.3%	-9.35	-0.1	7.75%
CCSc1cc(=O)n(C)c(=O)n1C	13.6%	7.15%	21.3%	4.55	5.25	-10.5%
CC(C)(C)OC(=O)NC(Cc1ccccc1)OCc1ccccc1 (stereo unspecified)	-11.3%	-25.2%	-0.05%	11.8	-15.4	-19.7%

Structure (SMILES)	growth inhibition [1]	growth inhibition [2]	growth inhibition [3]	growth inhibition [4] [%]	growth inhibition [5] [%]	growth inhibition [6]
Cc1c(O)cc(O)c(C)c1C	-0.3%	-23.3%	-8.6%	-2	9.8	-8.65%
Cc1cc(=O)[nH]c(NNC(C#N)c2ccccc2O)n1 (stereo unspecified)	-19.3%	-27.9%	-22.1%	-12	1.5	-34.8%
[B-][N+]1(C)CC[N+]([B-])(C)CC1 (stereo unspecified)	-0.6%	5.8%	-7%	16.1	-5.65	-11.6%
CCCSc1cc(Cl)c(C)cc1S(=O)(=O)n1cc[nH]c1=O	11.9%	7.3%	9.15%	5.75	13.3	35.7%
CC(C)C1NC(=O)[C@H](C)OC(=O)[C@@H](C(C)C)NC(=O)[C@@H](C)OC(=O)C(C(C)C)NC(=O)[C@H](C)OC1=O (stereo partly specified)	-36.7%	-2.15%	-17.1%	14.9	2.85	-10.2%
C/C=C/C(=O)OCCOc1ccccc1-c1ccccc1	15.5%	16.3%	4.35%	-16.3	25.2	20.1%
Nc1ccc(Br)c2ccccc12	33.4%	22.1%	16.8%	19.4	27.3	46.4%
COC(=O)/C(=N/NC(C)(C)C)C(C(=O)OC)C(=O)C(=O)Nc1nc2ccc([N+](=O)[O-])cc2s1 (stereo unspecified)	33.1%	8.15%	-22.9%	-10.4	0.1	27.4%
COC(=O)c1nc(NN)[nH]c(=O)c1CCCCCc1c(C(=O)OC)[nH]c(NN)cc1=O	-35.4%	-6.65%	-14.1%	14.9	-18.1	-8.85%
CC1(C)CC(=O)C(/C=N/C(N)=S)=C(O)C1	-20.3%	-52.1%	-13.8%	6.2	-0.85	-31.6%
CCOC(=O)[C@H]1Nc2ccc(C)cc2C2c3ccccc3CC21 (stereo partly specified)	-1.5%	-28.2%	3.45%	-1.7	-23.3	-22.8%
CC(=O)Nc1ccc2oc(=O)ccc2c1	-19.2%	-12.7%	-15.4%	-0.5	-4.2	-11.1%
O=C(O)COc1ccc(I)cc1I	23.3%	-8.05%	-4.85%	-37.5	23.6	19.2%
CC(=O)Nc1cccc(Oc2ccc(Cl)cc2[N+](=O)[O-])c1	13%	-6.6%	-2.75%	-5.2	2.35	7.95%
C=CCNC(=S)Nc1c(C)cc(C)cc1C	7.2%	8.4%	9.65%	-51.4	4.3	12.2%
CCCC(=O)C(N)Cc1ccc(O)cc1 (stereo unspecified)	-16.6%	-10.3%	4.35%	-9.35	-16.1	-1.7%
CC1(C)OC2(CC1C1(C)C=CC(=O)O1)CC1(O)C(CCC34CC13C(=O)OC4c1ccoc1)O2 (stereo unspecified)	17%	4.25%	-10.3%	24.7	14.9	16.8%
CCOC(=O)N1C(c2ccccc2)N(c2ccccc2)C(c2ccccc2)N1C(=O)OCC (stereo unspecified)	4.7%	4.65%	22.9%	3.3	-15.6	14.8%
COc1ccc(CCN=Cc2ccc(Cl)cc2)cc1OC	-3.55%	-28.4%	15.4%	-1.2	-17.1	-10.6%
COC(=O)c1oc([N+](=O)[O-])c(-c2ccccc2)c1-c1ccccc1	6.95%	12.5%	29.3%	-11.5	6.85	24.1%
